# Bioassay records deposited in PubChem by National Center for Advancing Translational Sciences (NCATS).
# HT1080 IDH1KD tx: qHTS for induction of synthetic lethality in tumor cells producing 2HG: qHTS for the HT-1080-IDH1KD cell line; HT-1080 IDH1 knockdown viability, ATP luminescence, 48 h; Potency, µM (doses to about 46.1 µM), for the others: top-dose activity, negative = toxicity, actives largely listed as cytotoxic; 360,000 compounds, 2% hits; AID 686971, 2013;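 further: 0% = DMSO wells and -100% = cell-free medium wells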
#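 Knockdown cells (IDH1KD HT-1080) received compounds 2 h after plating at 750 cells/well and were kept 48 h at 37 °C in 5% FBS RPMI. A CellTiter-Glo luminescence read gave % activity for curve fitting.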
# TDP1 cell noCPT: qHTS for Inhibitors of human tyrosyl-DNA phosphodiesterase 1 (TDP1): qHTS in cells in absence of CPT; DT40 Tdp1-/- hTDP1 cells, no CPT, ATP luminescence, 48 h; Potency, µM (top dose mostly 46.2 µM), inactives show top-dose activity change, negative = growth inhibition, most hits filed as inhibitors; 420,000 compounds, 15% hits; further: on the % scale 0 is the no-effect control and ±100 the full control effect; nearly all actives have a fitted effect of over 55% in size
#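 DT40 Tdp1-/-;hTDP1 cells, no CPT (DMSO vehicle only), 400 cells/well; compounds pin-transferred; ≥48 hr, 37 °C; CellTiter-Glo 30 min RT dark, luminescence read.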
# HepG2 tox: qHTS for Inhibitors of TGF-b: Cytotox Counterscreen; 410,000 compounds, 0.76% hits; Potency, µM (highest dose often 46.1 µM), for inactives: at the highest dose activity change, negative = cytotoxicity, most hits filed as cytotoxic; HepG2 CAGA-GFP viability, ATP luminescence, 18 h
#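 CellTiter-Glo luminescence gave cytotoxicity after 18 hours at 37 degrees C. The cells were HepG2 CAGA-GFP in 1% FBS DMEM, stimulated with 500 pg/mL TGF-beta after compound addition. %Activity was normalised to no-cell wells (complete cell-killing) and DMSO (no toxicity), and curves were fitted and classified.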
# TDP1 cell CPT: qHTS for Inhibitors of human tyrosyl-DNA phosphodiesterase 1 (TDP1): qHTS in cells in presence of CPT | 420,000 compounds, 12% hits | chicken DT40 Tdp1-/-;hTDP1 cells + 20 nM CPT, ATP luminescence, 48 h | Potency, µM (highest dose often 46.2 µM), inactives show at the top dose activity change, negative = growth inhibition, most hits filed as inhibitors; further: on the % scale 0 is the no-effect control and ±100 the full control effect; nearly all actives have a fitted effect of over 55% in size
#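 Cell growth measured by CellTiter-Glo luminescence after a minimum 48 h, 37 C compound exposure with 20 nM CPT in Tdp1-knockout DT40 cells stably expressing hTDP1, seeded 400/well; qHTS titration format.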
# HT1080-NT tox: qHTS for induction of synthetic lethality in tumor cells producing 2HG: qHTS for the HT-1080-NT fibrosarcoma cell line; HT-1080-NT fibrosarcoma viability, CellTiter-Glo ATP luminescence, 48 h; Potency, µM (highest dose often 46.1 µM), without a hit: at the top dose activity, negative = less viability, most hits filed as cytotoxic; 360,000 compounds, 1.6% hits; AID 686970, 2013;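 further: NT is the 2HG producing partner of a matched IDH1 knockdown line; 0% = DMSO-treated cells and -100% = media-only wells without cells; nearly all actives have a fitted effect of over 55% in size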
#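 Toxicity toward the 2HG-producing NT line was scored as %Activity, normalised to DMSO and no-cell wells, from CellTiter-Glo luminescence after 48 hours' treatment.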
# TGFb SMAD3 inh: qHTS for Inhibitors of TGF-b; Potency, µM (series often up to 46.1 µM), inactives show top-dose activity, negative = inhibition, actives largely listed as inhibitors; 410,000 compounds, 1.2% hits; HepG2 CAGA-GFP TGF-b/SMAD3 reporter, GFP fluorescence, 18 h; TGF-beta stimulated, 500 pg/mL final; AID 588855, 2011; further: on the % scale 0 is the no-effect control and ±100 the full control effect; nearly all actives have a fitted effect of over 65% in size
#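 HEPG2 CAGA-GFP, 1000 cells/well; 2 h settle, 37 C; cpd via pin tool; TGF-b 500 pg/mL final; 18 h, 37 C; GFP imaging ex488/em500-530; %Activity normalised to -TGF-b and +DMSO controls; CRC fit, curve class.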
# Active calls of the source: *; ? = inconclusive; . = not tested or not shown; ! = not active in a repeat. Sampled rows, rich in hits. Any-hit rate of the full collection: about 17%. The call rests on the fitted dose curve; in most records, active means well fitted curve in the direction sought with a large enough effect; inconclusive means small, poorly fitted or top-dose-only effect, or another doubt; inactive means no such curve, though single readings can be large; an effect the other way counts as inactive or inconclusive. Potency means the concentration at half of the fitted maximal effect.
SMILES,HT1080 IDH1KD tx,TDP1 cell noCPT,HepG2 tox,TDP1 cell CPT,HT1080-NT tox,TGFb SMAD3 inh
O=[N+]([O-])c1ccc(Cl)c([N+](=O)[O-])c1,18µM*,4.6µM*,7.1µM*,3.7µM*,5.2µM*,5µM*
COc1cc2c(cc1OC)-c1c(OC)c(OC)c(C=O)c3c1[C@H](C2)N(C)CC3,.,?,.,-79%,.,.
Cc1nnc2n1-c1sc(CCC(=O)N3CCOCC3)cc1C(c1ccccc1Cl)=NC2,.,-18%,.,-12%,.,.
O=C(CN1CCCC1)Nc1ccc(Cl)cc1C(=O)c1ccccc1,10%,-20%,-11%,?,0%,-6%
NC1CCc2cc(O)c(O)cc2C1 (configuration not stated),-28%,13µM*,5%,21µM*,-10%,-3%
c1ccc2c(c1)Sc1ccccc1N2CC1CN2CCC1CC2 (configuration not stated),-4%,6.7µM*,-1%,2.7µM*!,-7%,12%
COc1ccc2c(c1OC)C(=O)OC2c1c(O)n(Cc2ccc(F)cc2)c(=O)[nH]c1=O (configuration not stated),-1%,3%,-3%,?,-4%,-4%
O=C(COc1ccccc1F)N1CCN(Cc2cc(=O)n3nc(-c4ccccc4Cl)sc3n2)CC1,.,15µM*,-4%,?,.,-10%
COC(=O)C1=C(c2ccc(Cl)c(C(F)(F)F)c2)C[C@@H]2CC[C@H]1N2C(=O)NCc1ccco1,-7%,21µM*,-5%,?,0%,?
COc1ccc(Nc2c(-c3cc(Br)ccc3O)nc3ncccn23)cc1OC,.,23µM*,5%,18µM*,.,32%
C[C@H](CO)N1C[C@H](C)[C@@H](CN(C)Cc2ccc(-c3ccccc3)cc2)Oc2c(NC(=O)c3ccncc3)cccc2C1=O,-22%,23µM*,-3%,16µM*,?,?
COc1ccc(C(=O)Nc2ccc3c(c2)N(C)C(=O)c2ccccc2S3)cc1OC,.,2.6µM*,-18%,2.9µM*,.,-33%
CN(C)c1ccc(/C=C2/C(=O)NC(=O)N(CCc3ccc(F)cc3)C2=O)cc1,0%,?,16%,?,12%,14%
O=C(C1CCN(S(=O)(=O)c2ccc(Br)s2)CC1)N1CCN(c2ccc(F)cc2)CC1,.,21µM*,-18%,?,.,-2%
Cc1nc2ccccc2c(=O)n1-c1cccc([N+](=O)[O-])c1,7%,-7%,-38%,5%,8%,-29%
C=C1C(=O)[C@@]23C[C@H]4[C@@H]5[C@@]6(C)CCC[C@@]57[C@@H]2[C@@H](O)[C@@H]1C[C@H]3[C@H]7N4C6,?,4.1µM*,-48%,4.6µM*,?,13µM*
COc1cc(C(C)=O)ccc1OCc1cc(C(=O)N(C)CCC2CCCCO2)no1 (configuration not stated),-10%,?,-7%,-24%,3%,-2%
C[C@@H]1CC2C3CC=C4C[C@@H](O)CC[C@]4(C)C3CC[C@]2(C)[C@H]1O (some centres not stated),1%,?,-5%,-21%,2%,0%
COc1cc2c3cc1Oc1c(OC)c(OC)cc4c1C(Cc1cccc(c1)Oc1ccc(c(O)c1)CC3N(C)CC2)N(C)CC4 (configuration not stated),.,0%,.,2%,.,.
CNCC(O)c1cc(OCc2ccccc2)c(OCc2ccccc2)cc1F (configuration not stated),.,.,-109%,.,.,?
CCCC/C(C)=C/[C@@H](NP(=O)(c1ccccc1)c1ccccc1)c1ccccc1,?,16µM*,-110%,?,?,?
c1ccc(-n2ccnc2)cc1,4%,-7%,-2%,2%,26%,10%
COc1cc(/C=C/c2nc3ccccc3c(=O)n2-c2ccc(O)cc2)ccc1O,18µM*,?,-111%,?,16µM*,?
CNC(=O)O/N=C(/C)SC,.,-3%,.,-5%,.,.
CC(=O)N1CC(=O)Nc2ccc(Br)cc2C1c1ccc(F)cc1 (configuration not stated),-10%,14%,-84%,5%,-1%,-23%
SMILES,HT1080 IDH1KD tx,TDP1 cell noCPT,HepG2 tox,TDP1 cell CPT,HT1080-NT tox,TGFb SMAD3 inh
CN1CCN(c2ccccc2N)CC1,3%,10%,1%,-1%,6%,3%
ClCCN(CCCl)c1ccc(C=Nc2ccncc2)cc1,.,11µM*,-7%,?,.,11%
CCN(CC)c1ccc(N=Cc2c(O)n(Cc3ccco3)c(=O)[nH]c2=O)cc1,5%,-12%,-10%,1%,4%,46%
Cc1ccc(NC(=O)Cn2c(=O)oc3cc(S(=O)(=O)N4CCCCCC4)ccc32)cc1Cl,.,21µM*,-12%,12µM*,.,0%
C/C(=N\NC(=O)c1ccccc1)c1c(O)n(C2CCCCC2)c(=O)[nH]c1=O,0%,-8%,-11%,2%,-7%,-11%
Cc1cccc(OP(=O)(Nc2cccnc2)Oc2cccc(C)c2)c1,1%,?,-16%,?,-1%,0%
NC(N)=N/N=C/c1ccc(N2CCOCC2)cc1,-19%,4.6µM*,-12%,4.6µM*,?,-21%
CCOP(=O)(OCC)c1cccc(P(=O)(c2ccccc2)c2ccccc2)c1O,-7%,?,-6%,-120%,?,-5%
CN[C@@H](C)[C@H](O)c1ccccc1,.,-11%,9%,18%,.,4%
CC(=NCCC1=CCCCC1)c1c(O)n(C)c(=O)n(C)c1=O,-2%,23µM*,-30%,10µM*,6%,0%
Cn1c(=O)c2c(nc(-c3ccc(N(CCCl)CCCl)cc3)n2C)n(C)c1=O,-15%,26µM*,-14%,15µM*,-11%,17%
COc1ccc(-c2nnc3sc(C4CCCCC4)nn23)cc1OC,11%,15µM*,0%,18µM*,1%,-1%
